Results on 24 sequences are retold here after paper PMC5700166.

The target of experiment [1] is T1, GST-Nv-NF-kB (Ser allele) (Nematostella vectensis, UniProt A7UNT2 2-411).
T1 sequence: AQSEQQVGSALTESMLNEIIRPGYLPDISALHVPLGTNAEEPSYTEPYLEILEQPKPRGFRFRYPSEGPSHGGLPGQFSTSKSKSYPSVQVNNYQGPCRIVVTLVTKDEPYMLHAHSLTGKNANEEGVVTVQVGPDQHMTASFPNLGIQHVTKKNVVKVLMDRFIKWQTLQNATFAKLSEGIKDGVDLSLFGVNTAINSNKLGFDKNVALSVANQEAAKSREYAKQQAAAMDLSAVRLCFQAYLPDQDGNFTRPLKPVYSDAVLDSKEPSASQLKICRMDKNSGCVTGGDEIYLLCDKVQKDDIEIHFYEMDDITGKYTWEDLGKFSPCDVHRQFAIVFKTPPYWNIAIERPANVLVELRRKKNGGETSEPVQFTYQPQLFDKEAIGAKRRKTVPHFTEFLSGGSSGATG
Nature of the experiment: protein-binding microarray (PBM); PBM: ~300 nM protein, 6 mM HEPES pH 7.8, 80 mM KCl, 0.5 mM EDTA, 0.5 mM EGTA, 6% glycerol, 35 ng/ul poly-dIdC, 1% milk, 1 h, room temperature; Ap Aiptasia and Nv Nematostella (sea anemones) / Co Capsaspora / Aq Amphimedon (sponge) / Dm Drosophila / Hu human; RHD is the Rel homology domain; high values mean tight binding. Particulars: dsDNA, one strand shown.

The target of experiment [2] is GST-Hu-p50 (Homo sapiens, UniProt P19838 7-356). The experiment is described as above. Particulars: dsDNA, one strand shown.
Chain of GST-Hu-p50 (P19838 7-356): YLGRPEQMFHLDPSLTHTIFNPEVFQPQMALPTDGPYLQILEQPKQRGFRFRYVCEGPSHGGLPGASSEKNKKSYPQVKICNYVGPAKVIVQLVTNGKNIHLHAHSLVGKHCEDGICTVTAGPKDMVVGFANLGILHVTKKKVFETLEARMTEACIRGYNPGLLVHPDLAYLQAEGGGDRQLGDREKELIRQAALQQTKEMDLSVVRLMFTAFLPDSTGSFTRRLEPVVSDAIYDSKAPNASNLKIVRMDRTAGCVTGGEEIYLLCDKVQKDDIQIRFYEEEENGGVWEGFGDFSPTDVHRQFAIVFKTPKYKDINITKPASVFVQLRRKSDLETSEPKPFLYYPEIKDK

On to “CCGATTAACATCACGCGTCTACCTGATGTTAATCGGGTCTTGATTCGCTTGACGCTGCTG”, for which the binding signal in experiment [1] is 1.34 z-score.
For “CCGATTAACATCAGAAAATCCCATGATGTTAATCGGGTCTTGATTCGCTTGACGCTGCTG”, the binding signal in experiment [1] amounted to 3.29 z-score; in experiment [2] it was 3.86 z-score.
As for “CCGATTAACATCAGAATCTCCCATGATGTTAATCGGGTCTTGATTCGCTTGACGCTGCTG”, the values for the binding signal in experiment [1] and in experiment [2] were 1.67 z-score and 2.18 z-score, respectively.
“CCGATTAACATCAGATACCCCCCTGATGTTAATCGGGTCTTGATTCGCTTGACGCTGCTG”: the values for the binding signal in experiment [1] and in experiment [2] were 4.05 z-score and 4.1 z-score, respectively.
With “CCGATTAACATCAGAAATACCCATGATGTTAATCGGGTCTTGATTCGCTTGACGCTGCTG”, in experiment [1], the binding signal came out at 4.71 z-score.
With “CCGATTAACATCAAAATCTTCCCTGATGTTAATCGGGTCTTGATTCGCTTGACGCTGCTG”, the binding signal in experiment [1] amounted to 6.32 z-score; in experiment [2] it was 3.8 z-score.
“CCGATTAACATCAGGGGGGGGGATGATGTTAATCGGGTCTTGATTCGCTTGACGCTGCTG”: in experiment [1], the binding signal turned out to be 5.68 z-score.
On to “CCGATTAACATCAAGCACCCCCTTGATGTTAATCGGGTCTTGATTCGCTTGACGCTGCTG”, for which the binding signal in experiment [1] was found to be 4.85 z-score; in experiment [2] it was 4.55 z-score.
Consider “CCGATTAACATCAAAAAGTTCCCTGATGTTAATCGGGTCTTGATTCGCTTGACGCTGCTG”, for which the binding signal came out at 5.17 z-score in experiment [1] and 4.09 z-score in experiment [2].
With “CCGATTAACATCAGGGAAAACACTGATGTTAATCGGGTCTTGATTCGCTTGACGCTGCTG”, the binding signal came out at 5.79 z-score in experiment [1] and 4.24 z-score in experiment [2].
Take “CCGATTAACATCAGGGGGATAGATGATGTTAATCGGGTCTTGATTCGCTTGACGCTGCTG”: the binding signal in experiment [1] was 4.13 z-score; in experiment [2], 3.89 z-score.
In the same order, the values of “CCGATTAACATCAGGGGCTACCCTGATGTTAATCGGGTCTTGATTCGCTTGACGCTGCTG” are 2.1 z-score and 3.35 z-score.
For “CCGATTAACATCAGAGAAGTCCCTGATGTTAATCGGGTCTTGATTCGCTTGACGCTGCTG”, in that order: 5.95 z-score and 5.25 z-score.
In the same order, the values of “CCGATTAACATCAGAATATTCCCTGATGTTAATCGGGTCTTGATTCGCTTGACGCTGCTG” are 5.76 z-score and 3.75 z-score.
On to “CCGATTAACATCAGGGAATCTCATGATGTTAATCGGGTCTTGATTCGCTTGACGCTGCTG”, for which the binding signal in experiment [1] was 3.31 z-score; in experiment [2] it was 2.5 z-score.
For “CCGATTAACATCAGGTATTTTTATGATGTTAATCGGGTCTTGATTCGCTTGACGCTGCTG”, in that order: 3.43 z-score and 3.11 z-score.
In the same order, the values of “CCGATTAACATCAGGGAGCCCCCTGATGTTAATCGGGTCTTGATTCGCTTGACGCTGCTG” are 3.69 z-score and 5.27 z-score.
“CCGATTAACATCAGGGGAGTACATGATGTTAATCGGGTCTTGATTCGCTTGACGCTGCTG”: the binding signal in experiment [1] was 3.51 z-score; in experiment [2], 2.47 z-score.
For “CCGATTAACATCACCAAAATCCCTGATGTTAATCGGGTCTTGATTCGCTTGACGCTGCTG”, in that order: 2.71 z-score and 2.9 z-score.
On to “CCGATTAACATCAGAAACTTCCCTGATGTTAATCGGGTCTTGATTCGCTTGACGCTGCTG”, for which the binding signal in experiment [1] was 4.61 z-score.
As to “CCGATTAACATCAGAAATTACCATGATGTTAATCGGGTCTTGATTCGCTTGACGCTGCTG”, the binding signal in experiment [1] was found to be 3.08 z-score; in experiment [2], 2.24 z-score.
For “CCGATTAACATCAGGGGCGCCCCTGATGTTAATCGGGTCTTGATTCGCTTGACGCTGCTG”, in that order: 4.55 z-score and 4.9 z-score.
In the same order, the values of “CCGATTAACATCAGGGGGAGTGATGATGTTAATCGGGTCTTGATTCGCTTGACGCTGCTG” are 4.81 z-score and 4.48 z-score.
In the same order, the values of “CCGATTAACATCACGGAAAACCCTGATGTTAATCGGGTCTTGATTCGCTTGACGCTGCTG” are 1.92 z-score and 2.12 z-score.
